Most compounds without a hit are left out; they make up all but 1.5% or so of the library.
BCLXL inh: blocks human Bcl-xL binding to Bim BH3 peptide; Q07817; GST-Bcl-xL / FITC-Bim BH3 peptide fluorescence polarization; inhibition, % at 10.9 µM; hit rate 0.7% among 320,000; AID 2129;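 active means inhibition above the mean of all tested compounds plus 3 SD, cutoff set per campaign, cut at about 30% in these data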;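 further: inhibitors lower millipolarization by displacing the labeled peptide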
MCL1 BIM primary: inhibitors of human MCL1 binding to BIM-BH3 peptide | hit rate 0.68% among 320,000 | GST-MCL1 / FITC-Bim-BH3 fluorescence polarization | AID 2057 | inhibition, % at 10.9 µM | Q07820;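 active means inhibition above the mean inhibition of all tested compounds plus 3 SD, set per campaign, cut at about 40% in these data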;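 further: higher means more loss of mP so more displacement of Bim peptide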
EBV gp42 block: blocks Epstein-Barr virus glycoprotein 42 binding | Q1HVG2 | Fluorescence polarization binding assay, mP read-out | inhibition, % (tested at 21.74 µM) | hit rate 0.42% among 220,000; in the data active means inhibition above about 50%
GLD-1 TGE inh: GLD-1-TGE RNA interaction inhibition (C. elegans). Q17339. purified GLD-1 + fluorescein TGE RNA, fluorescence polarization. inhibition, % at 5.96 µM. hit rate 0.44% among 320,000. AID 2280;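 active means percent inhibition above a per-plate cutoff, the plate mean of test compounds plus 3 SD, cut at about 30% in these data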
MEX-5 binding: C. elegans MEX-5 TCR-2 RNA binding activity; MEX-5/FITC-TCR2 RNA binding, fluorescence polarization; active compounds read low; hit rate 0.38% among 300,000; activity score (negative = inhibition of binding), % at 10 µM; Q9XUB2;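 active means inhibition past about -25% in most replicates, and total fluorescence under double the plate's negative control median, limit read from the data; inconclusive means replicates evenly split on the limit, or fluorescence at least double controls; inactive means too little inhibition in most replicates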
E coli Lon inh: inhibitors of E. coli Lon protease; P0A9M0; inhibition, % at 7.94 µM; purified E. coli Lon protease, fluorescence polarization; hit rate 0.42% among 360,000; in the data active means inhibition above about 13%, passing the limit was not always enough
Target sequence (P0A9M0 whole entry, looked up): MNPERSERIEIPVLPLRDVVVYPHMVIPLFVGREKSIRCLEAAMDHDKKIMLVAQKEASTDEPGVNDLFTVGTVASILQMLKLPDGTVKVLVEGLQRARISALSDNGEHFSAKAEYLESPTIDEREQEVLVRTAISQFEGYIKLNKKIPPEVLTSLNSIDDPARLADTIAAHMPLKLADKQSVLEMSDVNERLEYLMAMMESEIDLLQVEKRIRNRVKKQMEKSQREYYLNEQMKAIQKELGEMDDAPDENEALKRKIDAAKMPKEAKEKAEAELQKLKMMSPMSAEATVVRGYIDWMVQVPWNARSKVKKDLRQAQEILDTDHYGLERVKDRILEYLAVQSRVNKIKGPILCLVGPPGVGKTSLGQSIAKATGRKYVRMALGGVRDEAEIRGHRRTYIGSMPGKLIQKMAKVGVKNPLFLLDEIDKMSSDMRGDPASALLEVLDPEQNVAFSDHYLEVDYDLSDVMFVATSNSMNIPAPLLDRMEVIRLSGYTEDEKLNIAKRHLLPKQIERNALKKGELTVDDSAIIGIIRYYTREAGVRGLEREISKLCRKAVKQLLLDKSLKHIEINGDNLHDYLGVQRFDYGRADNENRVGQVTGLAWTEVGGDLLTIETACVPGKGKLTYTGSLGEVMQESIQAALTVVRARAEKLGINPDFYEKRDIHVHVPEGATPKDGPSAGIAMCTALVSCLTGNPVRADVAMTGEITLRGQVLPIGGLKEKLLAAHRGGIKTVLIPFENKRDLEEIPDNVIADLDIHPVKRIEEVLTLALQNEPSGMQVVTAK
eLon confirm: E. coli Lon inhibition confirmation; shares compounds with E coli Lon inh; purified E. coli Lon, fluorescence polarization; inhibition, % at 7.94 µM; hit rate 31% among 1,400; in the data active means inhibition above about 16%
Large screens that a line does not name were inactive (follow-up assays come after a bar, where shown).

CCOc1ccc(S(=O)(=O)NCc2ccc3c(c2)OCO3)cc1NC(C)=O	none (no result: EBV gp42 block)
Cc1ccccc1P(=O)(c1ccccc1)c1ccccc1C	none (no result: BCLXL inh, MCL1 BIM primary, EBV gp42 block, GLD-1 TGE inh, MEX-5 binding)
Cc1sc2ncn(CC(=O)NCc3ccco3)c(=O)c2c1-c1ccc(F)cc1	none
Cc1cccc(C)c1OCc1cc(C(=O)N2CCC(c3ccccc3)CC2)no1	E coli Lon inh 21 (no result: EBV gp42 block) | eLon confirm 17
CC(C)(C)OC(=O)N(CCc1ccccc1)Cc1ccc(OCc2cccc(NC(=O)/C=C/c3ccccc3)c2)cc1	E coli Lon inh 15 (no result: BCLXL inh, MCL1 BIM primary, EBV gp42 block, GLD-1 TGE inh, MEX-5 binding) | eLon confirm inactive
COc1ccc(NC(=O)N2CCCC2C(=O)Nc2ccc(C)cc2C)cc1 (configuration not stated)	none (no result: EBV gp42 block)
C=CCN(C(=O)COc1ccccc1)c1nnc(-c2ccncc2)s1	E coli Lon inh 18 | eLon confirm inactive
CCOC(=O)c1ccc(NC(=O)CSc2nnc(C)n2-c2ccccc2)cc1	E coli Lon inh 14 | eLon confirm inactive
CCCc1ccc(C(O)c2ncc(-c3ccc(OC)cc3)[nH]2)cc1 (configuration not stated)	none (no result: BCLXL inh, MCL1 BIM primary, EBV gp42 block, GLD-1 TGE inh, MEX-5 binding)
Cc1ccsc1C1Nc2ccc3ncccc3c2C2=C1C(=O)CC(C)(C)C2 (configuration not stated)	E coli Lon inh 22.3 | eLon confirm inactive
CCN(CC(=O)NCc1cccs1)C(=O)c1ccc(S(=O)(=O)Nc2cccc(C)c2C)cc1	E coli Lon inh active (no result: EBV gp42 block) | eLon confirm inactive
COc1cccc(N2CCN(S(=O)(=O)c3ccc4ccccc4c3)CC2)c1	none (no result: BCLXL inh, MCL1 BIM primary, EBV gp42 block, GLD-1 TGE inh, MEX-5 binding)
O=C(Nc1ccc(OCC(=O)N2CCOCC2)cc1)c1ccccc1Cl	E coli Lon inh 21.9 (no result: EBV gp42 block) | eLon confirm inactive
Cc1ccc2nc(-c3cccc(S(=O)(=O)N4CC(C)OC(C)C4)c3)cn2c1 (configuration not stated)	none (no result: EBV gp42 block)
CN(/N=C/c1ccc(N(C)C)cc1)C1=NS(=O)(=O)c2ccccc21	E coli Lon inh 47 (no result: EBV gp42 block) | eLon confirm inactive
Cc1oc(-c2ccc(Cl)cc2)nc1CS(=O)CC(=O)NCc1ccccn1 (configuration not stated)	none (no result: EBV gp42 block)
Nc1c(Cl)cc(-c2[nH]c3cc(C(=O)NCCO)ccc3c(=O)c2O)cc1Cl	MEX-5 binding inconclusive, E coli Lon inh active (no result: EBV gp42 block) | eLon confirm 193.1
NC(=S)N/N=C1\CCSc2ccc(Cl)cc21	none
CN1CC=C2C(C#N)=C(N)C(C#N)(C#N)C(Cc3ccccc3)C2C1 (configuration not stated)	BCLXL inh 117.8, MCL1 BIM primary 128.6, GLD-1 TGE inh 68.7, MEX-5 binding -69.3, E coli Lon inh 39.4 | eLon confirm inactive
CCCNC(=O)c1ccc2c(=O)c(O)c(C)[nH]c2c1	none
Cc1ccc(N2C(=O)c3cccc4c(N)ccc(c34)C2=O)c2cccnc12	BCLXL inh 30.4, E coli Lon inh 161.3 | eLon confirm inactive
COc1ccc(NC(=O)CN(C)C(=O)C2=NN(c3ccccc3)C(=O)CC2)cc1	none (no result: EBV gp42 block, MEX-5 binding)
O=C(N/N=C/c1ccc(OCC(=O)N2CCOCC2)cc1)c1ccccc1Cl	none
CCOC(=O)C1=C(COC(=O)Cc2c(F)cccc2Cl)NC(=O)NC1C (configuration not stated)	E coli Lon inh 24 (no result: EBV gp42 block, MEX-5 binding) | eLon confirm inactive
COC(=O)C1(CCSC)NC(c2ccccc2F)C2C(=O)N(c3ccc4c(c3)OCCO4)C(=O)C21 (configuration not stated)	none
O=C1COc2ccc(C(=O)COC(=O)C3CCN(S(=O)(=O)c4cccs4)CC3)cc2N1	none
Cc1nc(S/C(=C\c2ccc(OCc3ccccc3Cl)cc2)C(=O)O)n[nH]1	none (no result: MEX-5 binding)
O=C(CSCC(=O)OCn1nnc2ccccc2c1=O)Nc1ccc(Cl)cc1	E coli Lon inh 17.1 | eLon confirm inactive
O=C1c2ccc3c4c(ccc(c24)C(=O)N1CCCCO)C(=O)N(CCCCO)C3=O	E coli Lon inh 49.8 (no result: BCLXL inh, MCL1 BIM primary, GLD-1 TGE inh) | eLon confirm 50.5
O=C(Nc1ccc(N2CCCCCC2)cc1)c1ccccc1Cl	E coli Lon inh 18.8 | eLon confirm inactive
CC1(C)CC(=O)C2=C(C1)c1c(ccc3ccccc13)NC2c1ccco1 (configuration not stated)	none
CC(=O)Nc1cccc(-c2ccnc3c2CC(C)(C(=O)NCc2ccc(N(C)C)cc2)O3)c1 (configuration not stated)	none (no result: BCLXL inh, MCL1 BIM primary, EBV gp42 block, GLD-1 TGE inh, MEX-5 binding)

Bioassay records from PubChem.
